Test [1] deals with MILI (PIWIL2) piRISC loaded with piRNA #1 (26 nt). Nature of the test: pre-steady-state target cleavage rate (min^-1); guide: piRNA #1 5'p-UGAGGUAGUAGGUUGUAUAGUAUCCA; higher = faster piRNA-guided slicing of the target. Particulars: auxiliary factor: 500 nM mouse GTSF1. The method in brief: (§1)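 Cleave-'n-Seq: a transcribed, DNA-blocked target RNA library (0.1 nM) was mixed with 1 nM active affinity-purified piRISC carrying one synthetic guide, with or without 500 nM GTSF1 partner protein, in HEPES–potassium acetate buffer at 33 °C for 0–8 or 0–960 min. Uncleaved targets were sequenced and normalised to depth and to weakly complementary targets. Three trials were pooled, and k3 was capped at 0.0001 min^-1. The pre-steady-state cleavage rate came from a burst-and-steady-state fit.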

Test [2] has as its system EfPiwi piRISC loaded with piRNA #1 (26 nt). Nature of the test: pre-steady-state target cleavage rate (min^-1); auxiliary factor: 500 nM Ephydatia muelleri Gtsf1; guide: piRNA #1 5'p-UGAGGUAGUAGGUUGUAUAGUAUCCA; MIWI and MILI are mouse PIWI proteins and EfPiwi is from a freshwater sponge; tags in brackets are library labels; higher = faster piRNA-guided slicing of the target. The method in brief:
as §1

± gives the standard deviation.

Regarding GGAGAGGUUACUAUACAACCUACUACCACA, the “pre-steady-state target cleavage rate” value in test [1] came to 0.0673 ± 0.0096; in test [2], 0.00331 ± 0.0014.

Take GGAGACCAUACUAUACAACCUACUACCUGCA: the “pre-steady-state target cleavage rate” value came out at 0.213 ± 0.023 in test [1] and 0.00318 ± 0.002 in test [2].

Turning to GGAGUGGUUACUAUACAACCUACUACCACA, the “pre-steady-state target cleavage rate” value in test [1] worked out at 0.0961 ± 0.0098; in test [2], 0.00384 ± 0.0022.

Take GGAGACGAUACUAUUCAACGUACUACCUCA: the figures for the “pre-steady-state target cleavage rate” value in test [1] and in test [2] were 0.0257 ± 0.0034 and 0.00355 ± 0.0011, respectively.

In the case of “GGAGACCUAACUAUACAACCUACUACCUCU [g2:g21:cont:t1U]”, the “pre-steady-state target cleavage rate” value in test [1] was determined as 0.152 ± 0.025; in test [2], 0.915 ± 0.29.

Take GGAGUGCAUACUAUACAACGUACUACCUCA: the “pre-steady-state target cleavage rate” value came out at 0.0301 ± 0.0044 in test [1] and 0.00739 ± 0.0027 in test [2].

With GGAGACCAUACUAUACAACCAACUACCUCA, the entries for the “pre-steady-state target cleavage rate” value in test [1] and in test [2] were 0.00362 ± 0.0025 and 0.00627 ± 0.0022, respectively.

As for GGAGACCUUACUAUAUAACCUACUACCUCA, the “pre-steady-state target cleavage rate” value in test [1] turned out to be 0.124 ± 0.0081; in test [2], 0.00964 ± 0.005.

With GGAGUCGAUACUAUACAACCUAGUACCUCA, the “pre-steady-state target cleavage rate” value is 0.0166 ± 0.0031 in test [1] and 0.00334 ± 0.0014 in test [2].

Consider GGAGACCUAUCUAUACACCCUACUACCUCA, for which the “pre-steady-state target cleavage rate” value was found to be 0.0257 ± 0.006 in test [1] and 0.00728 ± 0.0037 in test [2].

As for GGAGUGGAUACUAUUCAACGUACUACCUCA, the “pre-steady-state target cleavage rate” value in test [1] was determined as 0.0305 ± 0.004; in test [2] it was 0.00373 ± 0.0014.

Consider GGAGACCUUACUUUACAACCUACUACCUCA, for which the figures for the “pre-steady-state target cleavage rate” value in test [1] and in test [2] were 0.129 ± 0.01 and 0.00728 ± 0.0042, respectively.

For GGAGACCUUACUUUACAUCCUACUACCUCA, the “pre-steady-state target cleavage rate” value in test [1] is 0.26 ± 0.022; in test [2], 0.00417 ± 0.0035.

As for GGAGACCAACUAUACAACCUACUACCUCA, the “pre-steady-state target cleavage rate” value amounted to 0.224 ± 0.021 in test [1] and 0.00596 ± 0.0037 in test [2].

As for GGAGACCUUACUAUACAACCUACUACCUCCA, the “pre-steady-state target cleavage rate” value in test [1] is 0.133 ± 0.014; in test [2], 0.00652 ± 0.0028.

Regarding GGAGACCUUACUAUACAACCUACUACCUACA, the “pre-steady-state target cleavage rate” value was 0.109 ± 0.017 in test [1] and 0.00473 ± 0.0031 in test [2].

As to GGAGACGAUACUAUACAACGUACUAGCUCA, the “pre-steady-state target cleavage rate” value in test [1] stood at 0.00418 ± 0.0035; in test [2] it was 0.00363 ± 0.0015.

On to GGAGACCAUACUAUACAUCGUACUACCUCA, for which the results for the “pre-steady-state target cleavage rate” value in test [1] and in test [2] were 0.0535 ± 0.0071 and 0.0027 ± 0.0021, respectively.

On to GGAGUGGAUACUAUACUACCUACAACCUCA, for which the results for the “pre-steady-state target cleavage rate” value in test [1] and in test [2] were 0.117 ± 0.0096 and 0.00209 ± 0.0019, respectively.

As to GGAGUGGCAUACUAUACAACCUACUACCUCA, the “pre-steady-state target cleavage rate” value in test [1] was 0.204 ± 0.015; in test [2] it was 0.101 ± 0.029.

For the sequence GGAGACGAUACUAUACUUCCUACUACCUCA, the “pre-steady-state target cleavage rate” value in test [1] turned out to be 0.242 ± 0.016; in test [2] it was 0.0109 ± 0.0064.

With GGAGUGGAUACUAUACAACGCUACUACCUCA, the “pre-steady-state target cleavage rate” value in test [1] was determined as 0.0044 ± 0.0029; in test [2], 0.00636 ± 0.003.

On to GGAGAGGAUACUAUACAACCUACAUACCUCA, for which the figures for the “pre-steady-state target cleavage rate” value in test [1] and in test [2] were 0.123 ± 0.012 and 0.00353 ± 0.0021, respectively.

With GGAGUGGAUACUAUGACAACCUACUACCUCA, the “pre-steady-state target cleavage rate” value in test [1] came out at 0.188 ± 0.011; in test [2], 0.0114 ± 0.0053.

As to GGAGACCUAUGAACACAACCUACUACCUCA, the “pre-steady-state target cleavage rate” value in test [1] stood at 0.0162 ± 0.0041; in test [2], 0.00896 ± 0.0044.

Turning to GGAGAGGAUACUAUUCAACCUACUUCCUCA, the “pre-steady-state target cleavage rate” value in test [1] is 0.0111 ± 0.0046; in test [2], 0.00313 ± 0.0024.

Turning to GGAGACCUAACUUUACAACCUACUACCUCA, the “pre-steady-state target cleavage rate” value was found to be 0.109 ± 0.025 in test [1] and 0.00631 ± 0.0034 in test [2].

In the case of GGAGUGGAUACUAAACAACCUUCUACCUCA, the entries for the “pre-steady-state target cleavage rate” value in test [1] and in test [2] were 0.00905 ± 0.0025 and 0.00385 ± 0.0026, respectively.

GGAGACGAUACUAUACAUCCUACUACGUCA: the “pre-steady-state target cleavage rate” value in test [1] was determined as 0.213 ± 0.033; in test [2], 0.00318 ± 0.0012.

Regarding GGAGACCAUACUUUACAACCUAGUACCUCA, the “pre-steady-state target cleavage rate” value in test [1] stood at 0.119 ± 0.025; in test [2] it was 0.00535 ± 0.0043.

On to GGAGUGGAUACUAACAACCUACUACCUCA, for which the entries for the “pre-steady-state target cleavage rate” value in test [1] and in test [2] were 0.183 ± 0.011 and 0.00566 ± 0.0038, respectively.

GGAGUGGAUACUAUUCAACCUACUACCUGA: the “pre-steady-state target cleavage rate” value in test [1] amounted to 0.0817 ± 0.011; in test [2] it was 0.00324 ± 0.0019.

Regarding GGAGACCAUACUAUACAACCUACUACGCUCA, the “pre-steady-state target cleavage rate” value in test [1] was 0.219 ± 0.028; in test [2], 0.00458 ± 0.0028.

Turning to GGAGACCUUACUAUGACAACCUACUACCUCA, the “pre-steady-state target cleavage rate” value came out at 0.179 ± 0.018 in test [1] and 0.00456 ± 0.0042 in test [2].

For GGAGACGAUACUAUACAACCACUACCUCA, the “pre-steady-state target cleavage rate” value in test [1] is 0.00914 ± 0.0038; in test [2], 0.00795 ± 0.0036.

GGAGAGGAUACUAUACAACCUACUAGCCUCA: the “pre-steady-state target cleavage rate” value in test [1] came to 0.123 ± 0.02; in test [2] it was 0.00421 ± 0.0018.

Consider GGAGACCAUACUAUUCAACCUACUACCUCA, for which the “pre-steady-state target cleavage rate” value is 0.189 ± 0.016 in test [1] and 0.0056 ± 0.0032 in test [2].

Take GGAGACCUAACUAUACAACGUAGUACCUCA: the “pre-steady-state target cleavage rate” value worked out at 0.00851 ± 0.0056 in test [1] and 0.00322 ± 0.0027 in test [2].

In the case of GGAGACGUAUACUAUACAACCUACUACCUCA, the results for the “pre-steady-state target cleavage rate” value in test [1] and in test [2] were 0.193 ± 0.013 and 0.0356 ± 0.013, respectively.

For GGAGUGGAUACUAUACAACCUACUACGAGA, the “pre-steady-state target cleavage rate” value in test [1] was 0.0112 ± 0.004; in test [2], 0.00447 ± 0.0022.

Take “GGAGACCUAUGAAUACAACCUACUACCUCA [g2:g18:cont:t1A]”: the “pre-steady-state target cleavage rate” value stood at 0.00878 ± 0.0033 in test [1] and 0.00706 ± 0.0032 in test [2].

As for GGAGUGGUUACUAUACAACCUACUAGCUCA, the “pre-steady-state target cleavage rate” value in test [1] was 0.0259 ± 0.0059; in test [2], 0.00221 ± 0.001.

For the sequence GGAGACGAUACUAUACAACCUAACUACCUCA, the “pre-steady-state target cleavage rate” value in test [1] came to 0.0232 ± 0.0036; in test [2], 0.0045 ± 0.0021.

With GGAGACCAUACUAUACAACGUACUACCUGA, the “pre-steady-state target cleavage rate” value in test [1] is 0.011 ± 0.0036; in test [2], 0.00457 ± 0.0027.

As to GGAGACCAUACUAUACAACCAACUACGUCA, the results for the “pre-steady-state target cleavage rate” value in test [1] and in test [2] were 0.00313 ± 0.003 and 0.00504 ± 0.004, respectively.

On to GGAGACCUAUGCAUACAACCUACUACCUCA, for which the “pre-steady-state target cleavage rate” value is 0.0358 ± 0.0081 in test [1] and 0.0042 ± 0.0037 in test [2].

On to GGAGUGGAUACUAAACAACCUACAACCUCA, for which the “pre-steady-state target cleavage rate” value in test [1] is 0.0728 ± 0.009; in test [2], 0.00162 ± 0.0015.

Turning to GGAGAGGAUACUAUACAACCUACUACCUCCA, the “pre-steady-state target cleavage rate” value in test [1] stood at 0.152 ± 0.011; in test [2] it was 0.142 ± 0.054.

GGAGACGAUACUAUAGUACCUACUACCUCA: the “pre-steady-state target cleavage rate” value amounted to 0.193 ± 0.013 in test [1] and 0.00438 ± 0.0021 in test [2].

For GGAGACGAUACUAUACAACCUACUACCCCA, the “pre-steady-state target cleavage rate” value was 0.144 ± 0.025 in test [1] and 0.00536 ± 0.0014 in test [2].

As for GGAGACCAAACUAAACAACCUACUACCUCA, the “pre-steady-state target cleavage rate” value was 0.104 ± 0.027 in test [1] and 0.00793 ± 0.0036 in test [2].

Regarding GGAGUGGAUACUAUACAACUUACUACCUCA, the entries for the “pre-steady-state target cleavage rate” value in test [1] and in test [2] were 0.0246 ± 0.0024 and 0.01 ± 0.0049, respectively.

As to GGAGACGUUACUAUACAUCCUACUACCUCA, the “pre-steady-state target cleavage rate” value is 0.293 ± 0.018 in test [1] and 0.00676 ± 0.003 in test [2].

Turning to GGAGACGAAACUAUACAACCUACUUCCUCA, the “pre-steady-state target cleavage rate” value in test [1] came out at 0.0627 ± 0.022; in test [2], 0.00318 ± 0.0023.

For “GGAGACGAUACUAUACAACCUACUACCUCC [g2:g24:cont:t1C]”, the “pre-steady-state target cleavage rate” value in test [1] is 0.182 ± 0.014; in test [2] it was 0.0508 ± 0.017.

With GGAGUGGAUACUAUACAACCUACUACCUUCA, the “pre-steady-state target cleavage rate” value worked out at 0.128 ± 0.01 in test [1] and 0.168 ± 0.061 in test [2].

As for GGAGUGGAUACUAUACAAGCUACUAGCUCA, the results for the “pre-steady-state target cleavage rate” value in test [1] and in test [2] were 0.0419 ± 0.0091 and 0.00331 ± 0.0021, respectively.

On to GGAGACGAUACGAUACAACCUACUACCUCA, for which the “pre-steady-state target cleavage rate” value in test [1] amounted to 0.193 ± 0.018; in test [2] it was 0.049 ± 0.019.

Take GGAGAUGAUACUAUACAACCUACUACCUCA: the “pre-steady-state target cleavage rate” value in test [1] is 0.198 ± 0.013; in test [2], 0.193 ± 0.068.

In the case of GGAGACCAUACUAUACAACCUACUACGACA, the “pre-steady-state target cleavage rate” value in test [1] came to 0.16 ± 0.025; in test [2], 0.00532 ± 0.0028.

(Values after the supplement of paper PMC10338343.)
